Consider 32 compounds from ChEMBL document CHEMBL3988442, “University of Dundee, Small-Polar-MMV Screening Library” (2021).

Structures are written as SMILES. Screen size: about 48,000 compounds; about 13,000 (27%) showed an effect of 50% or more. This is one part of the list.

The test relates to Wolbachia pipientis. As to the kind of experiment: Anti-Wolbachia Cell-Based Screen. The following applies: 5 µM. Also on record: scale not given: in the data most compounds retested in dose-response had high values. Type of test: functional.
For `Cc1cc(NC2CCCN(Cc3ccc(F)cc3)C2)n2nc(C)cc2n1` (configuration not stated), the “Percent Effect” value is reported as 43.11%.

On to `Cn1cc(Br)cc(NC(=O)Cc2cccs2)c1=O`, for which the “Percent Effect” value is -8.828%.

Consider `O=C1CC(NCc2ccc(Cl)s2)CN1Cc1cccc(F)c1` (configuration not stated), for which the “Percent Effect” value was determined as 20.87%.

Consider `Cc1ncc(CN(C)C(=O)c2ccc(N3CCOCC3)c(F)c2)s1`, for which the “Percent Effect” value is reported as 3.379%.

For the compound `Cc1ccc2c(c1)[C@@H](CC(=O)N1CCOCC1)CCO2`, the “Percent Effect” value amounted to 86.47%.

Consider `COc1ccc(N(CCC(N)=O)C(=O)CSc2ccc(Cl)cc2)cc1`, for which the “Percent Effect” value came out at -20.11%.

On to `CSCC(=O)N1CCC(Oc2cccc(C)c2)CC1`, for which the “Percent Effect” value is 1.414%.

With `Cc1nc(C2CCCN(C(=O)c3ccc(N4CCCC4)nc3)C2)no1` (configuration not stated), the “Percent Effect” value is -0.5946%.

Regarding `Cc1cnn(C2CCCN(C(=O)CCCOc3ccccc3F)C2)c1` (configuration not stated), the “Percent Effect” value is reported as 143.9%.

On to `COCc1cccc(CNc2cnn(C(C)(C)C)c(=O)c2Cl)c1`, for which the “Percent Effect” value is -38.78%.

In the case of `CC(C)n1cnnc1CN(C)Cc1cnc(-c2ccco2)nc1`, the “Percent Effect” value was -3.944%.

With `COc1cccc2ccc(CN3CCN(c4ncccn4)CC3)nc12`, the “Percent Effect” value turned out to be -3.273%.

Turning to `COCCNC(=O)c1cc(C)nc(C2CCN(C)CC2)n1`, the “Percent Effect” value stood at 102.6%.

For the compound `CN1CCCCC[C@@H]2[C@@H]1[C@H](c1ccccc1)CN2C(=O)c1cccnc1`, the “Percent Effect” value was 98.96%.

For the compound `CC(Cn1cccn1)NC(=O)Nc1nccs1` (configuration not stated), the “Percent Effect” value is recorded as -3.735%.

As for `Cn1cc(S(=O)(=O)NC(=O)C2(c3cccc(Cl)c3)CC2)cn1`, the “Percent Effect” value is given as 9.889%.

For `CCCOc1ccc(NC(=O)NCCC(=O)N(C)C)cc1Cl`, the “Percent Effect” value worked out at -12.35%.

Regarding `O=C(NCCOc1ccc2c(c1)CCC2)N1CCS(=O)(=O)CC1`, the “Percent Effect” value is 35.32%.

In the case of `CC(c1nc(C(C)(C)C)no1)N1CCN(C(=O)CN2CCOCC2)CC1` (configuration not stated), the “Percent Effect” value is 87.21%.

On to `Cc1nc2c(c(NC(C)C)n1)CCN(Cc1cccnc1)CC2.O=C(O)C(F)(F)F.O=C(O)C(F)(F)F`, for which the “Percent Effect” value was -13.98%.

In the case of `Cc1cccc2cc(CN3CCC(N4CCOCC4)CC3)c(=O)[nH]c12`, the “Percent Effect” value is -9.486%.

For the compound `CCS(=O)(=O)Nc1cnn(Cc2cccc(Cl)c2)c1`, the “Percent Effect” value is on record as 132.7%.

Take `CC(NC(=O)N1CCC(OCc2ccccc2)CC1)c1nncn1C` (configuration not stated): the “Percent Effect” value is given as -3.035%.

On to `NC(=O)CN1CCC(OCc2ccc(Cl)c(Cl)c2)CC1`, for which the “Percent Effect” value is listed as 99.68%.

Regarding `CC(C)(C)n1nc(C(=O)NCC2(C(N)=O)CCOCC2)cc1C1CC1`, the “Percent Effect” value is reported as 8.942%.

Take `Cc1ccc(-c2[nH][nH]c(=O)c2CCN)cc1`: the “Percent Effect” value was found to be 116.2%.

In the case of `CCC(=O)N(CC(N)=O)Cc1cccc(Oc2ccccc2)c1`, the “Percent Effect” value was 9.242%.

Consider `CCCN1CCN(C(=O)c2ccc3nc(C)oc3c2)[C@H]2CS(=O)(=O)C[C@H]21`, for which the “Percent Effect” value is listed as -5.857%.

As to `COCCCN1C(=O)CC[C@H]2CN(Cc3cc4ccccc4o3)CC[C@H]21`, the “Percent Effect” value was -11.4%.

As to `CC(C)c1ccc(S(=O)(=O)NC2(CC(N)=O)CCC2)cc1`, the “Percent Effect” value was found to be -1.072%.

`Cc1ccc(CN(Cc2ccncc2)C2CC(C)(C)NC(C)(C)C2)o1.O=C(O)CC(O)(CC(=O)O)C(=O)O`: the “Percent Effect” value is 117.7%.

`CC(C)NC(=O)[C@@H]1C[C@@H](N)CN1C(=O)CCSCc1ccccc1`: the “Percent Effect” value was -10.01%.
